Assay results: PubChem BioAssay (NCI)
About 79,000 compounds went through this panel and 15% of them were active in at least one assay; those are over-represented in the sample as a whole. Calls of active or inactive are those of the source. Cut-off read from the data, not from the text of the source: active = growth inhibition above about 70%; inactive = the rest.

Legend:
[1] = NCI Yeast Anticancer Drug Screen. Data for the mec2-1 strain (AID 157); conditions: S. cerevisiae mec2-1 strain, active compounds read high
How it was run: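 Compounds were applied to mec2-1 yeast cells. Their growth was then compared with that of vehicle-treated cultures to give growth inhibition.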

[2] = NCI Yeast Anticancer Drug Screen. Data for the rad14 strain (AID 159);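 note: 0% = growth of vehicle-treated control cultures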; conditions: S. cerevisiae rad14 strain growth inhibition, active compounds read high
How it was run: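 DNA repair-defective yeast, compound-exposed; % growth inhibition derived by comparison with vehicle-treated controls.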

[3] = NCI Yeast Anticancer Drug Screen. Data for the sgs1 mgt1 strain (AID 161);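 note: 0% = growth of cultures given vehicle only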; conditions: S. cerevisiae sgs1 mgt1 strain, active compounds read high
How it was run: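 Percent growth inhibition was derived by comparing compound-exposed mutant yeast with vehicle-exposed cultures. The strain carries alterations in DNA damage repair.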

[4] = NCI Yeast Anticancer Drug Screen. Data for the CLN2oe strain (AID 163);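 note: 0% = growth of vehicle-only control cultures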; conditions: S. cerevisiae CLN2oe strain, active compounds read high
How it was run: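 Cells of an engineered yeast line with disturbed cell-cycle regulation are treated with compound. Inhibition of growth is then calculated relative to the vehicle-treated reference.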

[5] = NCI Yeast Anticancer Drug Screen. Data for the cln2 rad14 strain (AID 165);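 note: 0% = growth equal to vehicle treated cultures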; conditions: S. cerevisiae cln2 rad14 strain, active compounds read high
How it was run: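 Strain: cln2 rad14 yeast, altered in cell cycle control and DNA damage repair. Read-out: growth inhibition vs vehicle.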

[6] = NCI Yeast Anticancer Drug Screen. Data for the wt2 strain (AID 169);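 note: 0% = growth of vehicle-treated yeast cultures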; conditions: S. cerevisiae wt2 strain growth inhibition, active compounds read high
How it was run: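 Growth of compound-treated yeast is measured and expressed as inhibition relative to vehicle-only controls.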

[7] = NCI Yeast Anticancer Drug Screen. Data for the mlh1 strain (AID 171);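 note: 0% = growth of vehicle-treated control cultures of the same strain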; conditions: S. cerevisiae mlh1 strain growth inhibition, active compounds read high
How it was run: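 Test agents were incubated with yeast bearing a defined DNA damage repair or cell cycle control alteration; values are growth inhibition normalised to vehicle-treated cultures.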

[8] = NCI Yeast Anticancer Drug Screen. Data for the sgs1 strain (AID 173);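 note: 0% = growth of vehicle-only control cultures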; conditions: S. cerevisiae sgs1 mutant, active compounds read high
How it was run: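 Strain with an altered DNA repair or cell cycle pathway exposed to compound. Growth then measured. Value = inhibition versus vehicle control.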

[9] = NCI Yeast Anticancer Drug Screen. Data for the mlh1 rad18 strain (AID 175); conditions: S. cerevisiae mlh1 rad18 strain growth inhibition, active compounds read high
How it was run: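 A repair-deficient yeast strain is exposed to test compound, and growth is scored relative to vehicle-treated controls.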

[10] = NCI Yeast Anticancer Drug Screen. Data for the rad18 strain (AID 177); conditions: S. cerevisiae rad18 mutant growth inhibition, active compounds read high
How it was run: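 DNA-repair-defective yeast; compound treatment; growth inhibition scored against vehicle.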

[11] = NCI Yeast Anticancer Drug Screen. Data for the rad52 strain (AID 147);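 note: 0% = growth of vehicle-treated control cultures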; conditions: S. cerevisiae rad52 mutant growth inhibition, active compounds read high
How it was run: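 Growth of repair-deficient yeast cells was compared between compound-treated and vehicle-treated cultures to give percent inhibition.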

[12] = NCI Yeast Anticancer Drug Screen. Data for the wt1 strain (AID 149);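 note: 0% = growth of vehicle-treated wt1 cultures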; conditions: S. cerevisiae wt1 strain (SPY 50644) growth inhibition, active compounds read high
How it was run: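 wt1 strain grown with compound or vehicle; inhibition taken from the growth difference.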

[13] = NCI Yeast Anticancer Drug Screen. Data for the rad50EPP+ strain (AID 151);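 note: 0% = growth of vehicle-treated control cultures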; conditions: S. cerevisiae rad50 mutant strain, active compounds read high
How it was run: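 Measured: growth inhibition of rad50EPP+ yeast. Reference: vehicle-treated controls. Screen uses strains with defined genetic alterations in DNA damage repair or cell cycle control.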

[14] = NCI Yeast Anticancer Drug Screen. Data for the mgt1 strain (AID 153); conditions: S. cerevisiae mgt1 mutant growth inhibition, active compounds read high
How it was run: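 Compounds were applied to mgt1 mutant yeast, and growth was then compared against vehicle-treated control cultures to give percent inhibition.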

[15] = NCI Yeast Anticancer Drug Screen. Data for the rad50 strain (AID 155);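 note: 0% = growth of vehicle-only cultures of the same strain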; conditions: S. cerevisiae rad50 strain growth inhibition, active compounds read high
How it was run: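 DNA repair mutant yeast, compound exposure, growth read-out; inhibition is taken relative to vehicle.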

[16] = NCI Yeast Anticancer Drug Screen. Data for the bub3 strain (AID 167); conditions: S. cerevisiae bub3 mutant strain, active compounds read high
How it was run: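 In this screen, a yeast mutant lacking normal mitotic checkpoint function is challenged with compound. Relative growth versus vehicle gives the inhibition value.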

[17] = at 5.0 µM (retest, dose inferred, filed as 0.5)
[18] = at 50.0 µM (retest, dose inferred, filed as 5.0)

Measured: growth inhibition

COc1cc(/C=C2\CCc3ccccc3C2=O)cc(OC)c1OC
inactive: [1]; [17] -11% | [1]; at 11.0 µM 1% | [1]; at 33.0 µM 22% | [1]; [18] 14% | [1]; at 50.0 µM 25.6% | [2]; at 1.2 µM -10% | [2]; at 3.7 µM -25% | [2]; at 11.0 µM -44% | [2]; at 33.0 µM -28% | [2]; at 100.0 µM 48% | [3]; [17] 5% | [3]; [18] 33% | [3]; at 50.0 µM 56.8% | [4]; at 1.2 µM 13% | [4]; at 3.7 µM -2% | [4]; at 11.0 µM 2% | [4]; at 33.0 µM 15% | [5]; [17] 2% | [5]; [18] 24% | [5]; at 50.0 µM 39.8% | [6]; at 1.2 µM 2% | [6]; at 3.7 µM 0% | [6]; at 11.0 µM -10% | [6]; at 33.0 µM 13% | [7]; at 1.2 µM -3% | [7]; at 3.7 µM -7% | [7]; at 11.0 µM -11% | [7]; at 33.0 µM 21% | [8]; at 1.2 µM 16% | [8]; at 3.7 µM 17% | [8]; at 11.0 µM 24% | [8]; at 33.0 µM 61% | [9]; [17] -15% | [9]; [18] 0% | [9]; at 50.0 µM 33.5% | [10]; at 1.2 µM 5% | [10]; at 3.7 µM 8% | [10]; at 11.0 µM 7% | [10]; at 33.0 µM 35%
active: [1]; at 100.0 µM 73% | [4]; at 100.0 µM 74% | [6]; at 100.0 µM 79% | [7]; at 100.0 µM 75% | [8]; at 100.0 µM 86% | [10]; at 100.0 µM 73%

CCCS(=O)(=O)Nc1ccc(Nc2c3ccccc3nc3ccccc23)c(OC)c1
inactive: [11]; at 1.2 µM 20% | [11]; at 3.7 µM 64% | [12]; at 1.2 µM -70% | [12]; at 3.7 µM -55% | [12]; at 11.0 µM -64% | [12]; at 33.0 µM -35% | [12]; at 100.0 µM 66% | [13]; at 1.2 µM -32% | [13]; at 3.7 µM -21% | [13]; at 11.0 µM -20% | [13]; at 33.0 µM 16% | [13]; at 100.0 µM 69% | [14]; at 1.2 µM -21% | [14]; at 3.7 µM -64% | [14]; at 11.0 µM -52% | [14]; at 33.0 µM -10% | [15]; at 1.2 µM 14% | [15]; at 3.7 µM 59% | [15]; at 50.0 µM 7.1% | [1]; at 1.2 µM -59% | [1]; at 3.7 µM -88% | [1]; [17] 2% | [1]; at 11.0 µM -60% | [1]; at 33.0 µM 33% | [1]; at 50.0 µM 12.8% | [2]; at 1.2 µM -62% | [2]; at 3.7 µM -61% | [2]; at 11.0 µM -43% | [2]; at 33.0 µM -16% | [2]; at 100.0 µM 66% | [3]; [17] 36% | [4]; at 1.2 µM -9% | [4]; at 3.7 µM -14% | [4]; at 11.0 µM -11% | [4]; at 33.0 µM 21% | [4]; at 100.0 µM 67% | [5]; [17] 34% | [5]; at 50.0 µM 52% | [16]; at 1.2 µM -67% | [16]; at 3.7 µM -49% | [16]; [17] 40% | [16]; at 11.0 µM -45% | [16]; at 33.0 µM -16% | [16]; at 50.0 µM 37.6% | [16]; at 100.0 µM 65% | [7]; at 1.2 µM -85% | [7]; at 3.7 µM -74% | [7]; at 11.0 µM -45% | [7]; at 33.0 µM 9% | [8]; at 1.2 µM -45% | [8]; at 3.7 µM -47% | [8]; at 11.0 µM -41% | [8]; at 33.0 µM 7% | [9]; [17] 66% | [9]; at 50.0 µM 29.4% | [10]; at 1.2 µM -58% | [10]; at 3.7 µM -63% | [10]; at 11.0 µM -43% | [10]; at 33.0 µM -10%
active: [11]; at 11.0 µM 82% | [11]; at 33.0 µM 87% | [11]; at 100.0 µM 93% | [14]; at 100.0 µM 73% | [15]; [17] 79% | [15]; at 11.0 µM 84% | [15]; at 33.0 µM 90% | [15]; [18] 98% | [15]; at 100.0 µM 91% | [1]; [18] 99% | [1]; at 100.0 µM 85% | [3]; [18] 99% | [3]; at 50.0 µM 82.8% | [5]; [18] 98% | [16]; [18] 98% | [7]; at 100.0 µM 74% | [8]; at 100.0 µM 77% | [9]; [18] 98% | [10]; at 100.0 µM 75%
